In the library only some 6.5% were active in any assay of this set; here they are far more common.
HCMV antiviral = human cytomegalovirus inhibition. HFF cells, HCMV-luciferase reporter, 72 h; stronger effect = lower value. 410,000 compounds, 4.5% hits. activity change, negative = inhibition, % at 57.5 µM; in the data active = activity change below about -60%; inconclusive = no clear call, values can overlap the other calls; inactive = above about -39%
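HFF cells seeded 16 h at 37C, treated with compounds, infected with luciferase-reporter HCMV at MOI 1 PFU/cell; luciferase read at 72 h post infection, normalized to buffer-only and Salinomycin controls.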
VACV Venus inh = inhibitors of vaccinia virus (Venus reporter); Vaccinia virus Venus reporter expression, fluorescence; Potency, µM (titrated, usually from 36.5 µM), inactives show at the top dose activity change, negative = inhibition, most hits filed as inhibitors; 330,000 compounds, 0.46% hits; AID 720580; calls by dose curve; tested in A549 cells; note: potency is the fitted concentration of half-maximal effect; nearly all actives have a fitted effect of over 30% in size
Lassa entry inh = inhibitors of Lassa virus binding or cell entry | Potency, µM (top dose mostly 37.9 µM), without a hit: at the highest dose activity change, negative = inhibition, most hits filed as inhibitors | Lassa virus pseudotype entry inhibition, cell reporter | 300,000 compounds, 1.2% hits | AID 540256; calls by dose curve; tested in HEK293 cells; note: potency is the fitted concentration of half-maximal effect; nearly all actives have a fitted effect of over 50% in size
FMDV inh = antivirals against foot and mouth disease virus | 410,000 compounds, 1.2% hits | FMDV antiviral cell-based qHTS | Potency, µM (top dose mostly 57.9 µM), inactives show at the top dose activity change, negative = inhibition, most hits filed as inhibitors; calls by dose curve; tested in HEK293T cells; note: read-out not given here; potency is the fitted concentration of half-maximal effect; nearly all actives have a fitted effect of over 45% in size
MARV entry inh = blocks Marburg virus binding to or entry into cells | Marburg virus pseudotyped entry inhibition, cell reporter | Potency, µM (series often up to 37.8 µM), inactives show at the highest dose activity change, negative = inhibition, usual class: inhibitors | 300,000 compounds, 1.8% hits; calls by dose curve; tested in HEK293 cells; note: potency is the fitted concentration of half-maximal effect
Vaccinia mCherry = vaccinia inhibition (mCherry reporter). Vaccinia virus mCherry reporter infection, fluorescence. Potency, µM (top dose mostly 36.5 µM), for the others: top-dose activity change, negative = inhibition, most hits filed as inhibitors. 310,000 compounds, 0.63% hits; calls by dose curve; tested in A549 cells; note: potency is the fitted concentration of half-maximal effect; nearly all actives have a fitted effect of over 35% in size
* hit, by the source's call; [ ] = dose if it differs, or a comment. % is set by controls: 0 for no effect and ±100 for the full control effect.

Screening COc1ccc(-n2nnnc2-c2ccccc2)cc1 returned HCMV antiviral -60.4*, VACV Venus inh -23.3%, Lassa entry inh -23.8%, MARV entry inh -11.2% and Vaccinia mCherry inconclusive.
`COc1cccc(/C=C2/SC(=S)N(CCCC(=O)Nc3ccc(O)cc3)C2=O)c1` gave HCMV antiviral -99.4* and FMDV inh 26.4%.
For COc1ccccc1NC(=O)C1=C(C)Nc2nc(-c3ccco3)nn2C1c1cccc(C)c1 (configuration not stated) the results were HCMV antiviral 5.6, VACV Venus inh -12.7%, Lassa entry inh -33.4%[46.1 µM], FMDV inh -24.8%, MARV entry inh -18.0%[46.1 µM] and Vaccinia mCherry -13.4%.
Cc1cccc(NC(=O)COc2coc(CN3CCN(c4ccccc4)CC3)cc2=O)c1C was read as HCMV antiviral -61.0*, VACV Venus inh -11.0%, Lassa entry inh inconclusive, FMDV inh inconclusive, MARV entry inh -23.4% and Vaccinia mCherry inactive.
`CC(=O)c1ccc(C(=O)NCC2Cc3cccc(-c4ncccn4)c3O2)cc1` (configuration not stated) gave VACV Venus inh 5.2%, FMDV inh 5.9% and Vaccinia mCherry -10.3%.
For c1ccc(Nc2nc(-c3ccccc3)ns2)cc1 the results were HCMV antiviral 141.0, VACV Venus inh -9.4%, Lassa entry inh inconclusive, FMDV inh 2.5%, MARV entry inh 10µM* and Vaccinia mCherry -11.4%.
Screening C=CCC[C@H](Cc1ccc(F)cc1)C(=O)OC[C@@H](Cc1c[nH]c2ccccc12)NC(=O)[C@@H](CC=C)CC(=O)N[C@@H](CO)Cc1ccccc1 returned HCMV antiviral 31.9, VACV Venus inh inconclusive, FMDV inh inconclusive and Vaccinia mCherry -19.6%.
For O=C(Nc1cccc(S(=O)(=O)c2cccc(NC(=O)C3CC3)c2)c1)C1CC1 the results were HCMV antiviral inconclusive, VACV Venus inh inconclusive, Lassa entry inh 20.6µM*, MARV entry inh inconclusive and Vaccinia mCherry -14.2%.
For O=S1(=O)CCOC[C@H](c2ccccc2)N1Cc1ccccc1 the results were HCMV antiviral 21.3, VACV Venus inh -14.6%, FMDV inh 1.6% and Vaccinia mCherry inconclusive.
For CC1=NOC(=O)/C1=C/c1ccc(O)c(Cl)c1 the results were HCMV antiviral inconclusive, VACV Venus inh -4.3%, Lassa entry inh 12.9%[46.1 µM], FMDV inh 17.8µM*, MARV entry inh 4.1%[46.1 µM] and Vaccinia mCherry -0.5%.
For CC(=O)c1ccc(C(=O)Nc2ccc(N3CCOCC3)cc2)cc1 the results were HCMV antiviral 16.4, VACV Venus inh -5.8%, Lassa entry inh -0.2%, FMDV inh -15.4% and MARV entry inh 16.0%.
`Nc1nc(=S)[nH]c(N)c1N` gave VACV Venus inh 9.4% and Vaccinia mCherry 39.5%.
For O[C@H]1C[C@H](c2ccccc2)N(Cc2cccs2)C[C@@H]1n1cc(-c2ccc(F)cc2)nn1 the results were HCMV antiviral -64.4*, VACV Venus inh inconclusive, FMDV inh 0.0% and Vaccinia mCherry inconclusive.
`O=C(Nc1ccc(Cc2ccncc2)cc1)c1cccc([N+](=O)[O-])c1` gave HCMV antiviral -20.7, VACV Venus inh -15.0%, Lassa entry inh 10.2%, FMDV inh -22.9%, MARV entry inh 3.0% and Vaccinia mCherry -6.8%.
Cc1ccc(S(=O)(=O)N2CCN(c3nc(-n4c(=O)[nH]c5ccccc54)nc4ccccc34)CC2)cc1 was read as VACV Venus inh -27.8% and Vaccinia mCherry -23.3%.
For c1ccc(-c2ccccc2OCCCN2CCCCC2)cc1 the results were HCMV antiviral -38.2, VACV Venus inh -15.3%, Lassa entry inh 16.4µM*, FMDV inh -25.2%, MARV entry inh inconclusive and Vaccinia mCherry inconclusive.
`O=C(Nc1cc(Cl)cc(Cl)c1)c1ccc(F)c(S(=O)(=O)N2CCN(c3ccccc3F)CC2)c1` gave HCMV antiviral -19.8, VACV Venus inh -16.7%, Lassa entry inh -14.2%[46.1 µM], FMDV inh -20.0% and Vaccinia mCherry -16.0%.
Screening CCCN1CCN(C(=O)c2cnn(-c3ncc4c(n3)-c3ccccc3CCC4)c2COC)CC1 returned VACV Venus inh -14.2%, FMDV inh -12.0% and Vaccinia mCherry -23.7%.
For O=C(Nc1ccccc1)c1ccc(Br)o1 the results were HCMV antiviral -62.5*, VACV Venus inh -3.1%, Lassa entry inh inconclusive, FMDV inh 63.0%, MARV entry inh inconclusive and Vaccinia mCherry inactive.
